From PubChem BioAssay AID651911 (Vanderbilt Specialized Chemistry Center, 2012)
Calls of active or inactive are those of the source. The rule behind the calls is not given here.

Biological target: Histone deacetylase 11 (Homo sapiens) (UniProt Q96DB2)
Assay: inhibitors of recombinant human HDAC11 – biochemical, selectivity assay for E-cadherin restoration project, profiling panel (AID 651911)

Chain of Histone deacetylase 11 (Homo sapiens) (Q96DB2 whole entry, looked up): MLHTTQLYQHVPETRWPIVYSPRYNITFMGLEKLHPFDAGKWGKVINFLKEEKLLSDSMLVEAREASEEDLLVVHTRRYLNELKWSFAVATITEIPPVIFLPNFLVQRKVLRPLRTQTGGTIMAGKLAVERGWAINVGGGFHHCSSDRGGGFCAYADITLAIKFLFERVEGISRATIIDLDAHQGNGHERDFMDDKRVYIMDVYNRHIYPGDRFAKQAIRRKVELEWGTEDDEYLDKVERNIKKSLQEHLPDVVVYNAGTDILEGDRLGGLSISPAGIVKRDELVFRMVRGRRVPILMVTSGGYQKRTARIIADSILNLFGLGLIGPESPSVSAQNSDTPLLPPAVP

How did the outcome turn out when `O=C(NCCCNC(=O)c1ccc[nH]c1=O)c1cc(-c2ccccc2)on1` was run?
Its outcome is “inactive”.
